Results with a measured potency or affinity are listed apart. Calls of active or inactive are those of the source.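 Rule for the calls: active = polarization signal falls with dose and the fitted half-maximal concentration is at or below ten times the sample's top valid dose; inconclusive = flat curve at 30 to 70% inhibition, or poor fit; inactive = signal rises, flat within 30%, or potency beyond limit.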
molecular target: Golgi-associated PDZ and coiled-coil motif-containing protein (Homo sapiens) (UniProt Q9HD26); experiment: CAL PDZ peptide-binding inhibitors, dose response, biochemical, fluorescence polarization, Cerulean-tagged CAL PDZ, cherry-picks (AID 504773); conditions: 1 h; series mostly up to 50 µM; activity change, negative = inhibition: at the top concentration;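 note: 0% = DMSO neutral wells and -100% = excess unlabeled competitor peptide wells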

Activity change, negative = inhibition, inactive:
CCOC(=O)c1ccc(N=C2SC(C(=O)NC)CC(=O)N2Cc2ccc(F)cc2)cc1 (stereo not drawn) 10.4%, Cc1ccc(-c2nnn(CC(=O)N(CCN3CCOCC3)C(C(=O)NC(C)(C)C)c3ccc(C)o3)n2)cc1 (stereo not drawn) 7.03%, O=[N+]([O-])c1ccccc1/C=N/Nc1nc(N2CCCC2)nc(N2CCCC2)n1 7.89%, Cc1ccc(S(=O)(=O)N2CCN(C(=O)c3cc(=O)c4ccccc4o3)CC2)cc1 -30.3%, CCN(CCCn1c(=S)[nH]c2ccc(N3CCOCC3)cc2c1=O)c1ccccc1 8.28%, Cc1cc(Cl)c(Cl)cc1S(=O)(=O)NCCCn1ccnc1 24.4%, O=C(NCC1CCCO1)c1cn(-c2ccccc2)nc1-c1ccc(F)cc1 (stereo not drawn) 14.8%, C[n+]1ccc(C(=O)Nc2ccccc2Cl)cc1 4.9%, CS(=O)(=O)c1ccc(Cl)c(NC(=O)COC(=O)c2c(Cl)cccc2Cl)c1 -13.4%, COC(=O)c1ccc(CNC(=O)COC(=O)c2cc(Cl)nc(Cl)c2)cc1 -30%, CCCCNC(=S)NNc1c(Cl)cc(Cl)cc1Cl -19.6%, CSc1ccccc1NC(=O)c1ccccc1 8.04%, CC(C)n1cc(C(=O)N2CCCC(N3CCN(c4ccc(F)cc4)CC3)C2)cn1 (stereo not drawn) -11%, COc1ccc(CN(C)C(C)C(=O)NC2CCCc3ccccc32)cc1 (stereo not drawn) -18.4%, COc1cccc(NC(=O)N2CCCCCC2)c1 21.9%, CCOCCCNC(=O)c1ccc2c(=O)n(Cc3ccc4c(c3)OCO4)c(=S)[nH]c2c1 5.52%, COC(=O)C1CCN(C(=O)/C(C)=C\c2ccccc2)CC1 -13.2%, O=C(Nc1ccc(Cl)cc1)c1ccc(CN2CCc3ccccc3C2)cc1 -19.8%
